Screening results: PubChem BioAssay, National Center for Advancing Translational Sciences (NCATS)
A selection: hits, their analogues and other compounds. The true share with any hit is near 2.6%.
ATXN viability – viability counter-screen for ATXN expression inhibitors. Potency, µM (titrated, usually from 56.7 µM), usual class: cytotoxic. 0.49% of 400,000 active. S2 cells (HEK-293 line with an ATXN2-luciferase reporter) viability, CellTiter-Fluor protease fluorescence, 24 h. AID 651635; further: potency means the concentration at half of the fitted maximal effect; nearly all actives have a fitted effect of over 40% in size
uPA surface inh – blocks generation of uPA at the cell surface. cell surface uPA generation assay, qHTS. Potency, µM (highest dose often 38.3 µM), without a hit: at the top dose activity change, negative = inhibition, hits mostly inhibitors. 0.31% of 330,000 active. AID 540303; active means well fitted inhibition curve with a large enough effect; inconclusive means small, poorly fitted or top-dose-only effect; inactive means no such curve, though single readings can be large or run the other way; tested in mouse RAW 264.7 cells; further: potency means the concentration at half of the fitted maximal effect; on the % scale 0 is the no-effect control and ±100 the full control effect; nearly all actives have a fitted effect of over 55% in size
HepG2 viability – counter-screen for TGF-b inhibitors: cytotoxicity in HepG2 cells | HepG2 CAGA-GFP viability, ATP luminescence, 18 h | AID 588856 | Potency, µM (series often up to 46.1 µM), for the others: at the top dose activity change, negative = cytotoxicity, hits mostly cytotoxic | 0.76% of 410,000 active; further: potency means the concentration at half of the fitted maximal effect
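CellTiter-Glo luminescence gave cytotoxicity after 18 hours at 37 degrees C. The cells were HepG2 CAGA-GFP in 1% FBS DMEM, stimulated with 500 pg/mL TGF-beta after compound addition. %Activity was normalised to no-cell wells (complete cell-killing) and DMSO (no toxicity), and curves were fitted and classified.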
TGFb inhibitor – blocks TGF-b signaling; HepG2 CAGA-GFP TGF-b/SMAD3 reporter, GFP fluorescence, 18 h; TGF-beta stimulated, 500 pg/mL final; Potency, µM (top dose mostly 46.1 µM), inactives show at the top dose activity, negative = inhibition, most hits filed as inhibitors; 1.2% of 410,000 active; AID 588855; further: potency means the concentration at half of the fitted maximal effect; on the % scale 0 is the no-effect control and ±100 the full control effect; nearly all actives have a fitted effect of over 65% in size
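HEPG2 CAGA-GFP, 1000 cells/well; 2 h settle, 37 C; cpd via pin tool; TGF-b 500 pg/mL final; 18 h, 37 C; GFP imaging ex488/em500-530; %Activity normalised to -TGF-b and +DMSO controls; CRC fit, curve class.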
ATXN2 expr inh – reduces ATXN2 reporter expression in HEK-293 cells; 0.72% of 360,000 active; Potency, µM (titrated, usually from 57 µM), for the others: top-dose activity change, negative = inhibition, hits mostly inhibitors; HEK-293 ATXN2-luciferase reporter, luminescence, 24 h; further: potency means the concentration at half of the fitted maximal effect; on the % scale 0 is the no-effect control and ±100 the full control effect; nearly all actives have a fitted effect of over 55% in size
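ATXN2-luciferase reporter cells (luciferase flanked by upstream and downstream ATXN2 gene portions) were treated 24 h at 37 °C with compounds at up to 57 uM. SteadyGlo luminescence gave expression; GF-AFC fluorescence gave viability.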
Giardia kill – kills Giardia lamblia. Giardia lamblia trophozoite viability. activity change, % at 7.66 µM, hits read low. 0.15% of 340,000 active. AID 540267; in the data active means activity change below about -80%; inconclusive means between about -30% and that limit;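 further: parasites exposed to compound for two days anaerobically before the ATP read; on the % scale 0 is the no-effect control and ±100 the full control effect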
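Giardia trophozoites, 100 cells per well, were exposed to compounds for 48 hrs at 37 deg C under anaerobic conditions; viability was then read as ATP content by bioluminescence after 15-30 min at room temperature.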
Active calls of the source: *; i = inactive; ? = inconclusive; · = no result given; ! = not confirmed by another sample. Unless noted, the call rests on the fitted dose curve; in most records, active means well fitted curve in the direction sought with a large enough effect; inconclusive means small, poorly fitted or top-dose-only effect, or another doubt; inactive means no such curve, though single readings can be large; an effect the other way counts as inactive or inconclusive.

SMILES	ATXN viability	uPA surface inh	HepG2 viability	TGFb inhibitor	ATXN2 expr inh	Giardia kill
CCCn1c(NC(=O)c2cccc(S(=O)(=O)N3CCCC3)c2)nc2ccccc21	?	-14%	-44%	14µM*	16µM*	0
COc1ccc(CC(N)c2csc(Nc3cc(Oc4ccccc4)ncn3)n2)cc1 (stereo not given)	?	·	18µM*	?	?	·
O=C(Nc1nc2ccccc2s1)NC1CCCCC1	i	7.9µM*	-27%	8%	45%	-7
Clc1ccc(CSc2nnc(-c3c[nH]c4ccccc34)o2)cc1	i	5%	-69%	16µM*	-25%	25
O=C(CN1CCN(Cc2ccccc2)CC1)N/N=C/c1ccccc1F	i	0%	0%	27%	-8%	0
CC(C)(C)c1ccc(C(=O)NCCc2csc(-c3ccc(Cl)cc3)n2)cc1	i	·	-18%	13µM*	-12%	·
CCN(CC)C(=O)CC(c1ccc(N(C)C)cc1)c1c(OC)cc(OC)c2ccc(=O)oc12 (stereo not given)	?	11%	3%	2%	-13%	-9
CCOC(=O)c1ccc(N2C(=O)c3n[nH]c(C)c3C2c2ccccc2)cc1 (stereo not given)	i	·	-15%	5%	8%	-8
COCCCNC(=O)c1cccc(S(=O)(=O)N2CC3(C)CC2CC(C)(C)C3)c1 (stereo not given)	i	6.3µM*	-1%	10%	1%	?
S=c1ncc2n[nH]nc2[nH]1	·	·	-51%	2%	·	·
COc1ccccc1-c1sc2ccccc2c1-c1ccc(OCCN2CCCCC2)cc1	·	?	11µM*	?	-7%	1
COc1cc(NS(=O)(=O)c2ccc3[nH]c4c(c3c2)CCCC4)cc(OC)c1OC	?	·	-45%	?	?	·
CC1(C)CC(=O)C2=C(C1)Oc1nc3ccccc3cc1C2C(C#N)C#N (stereo not given)	?	-8%	-17%	11µM*	-10%	20
Cc1ccc(S(=O)(=O)Nc2ccc(Cl)cc2)cc1NC(=O)c1cc2c(s1)CCCC2	?	1%	-36%	13µM*	-14%	10
CCn1c(SCC(=O)Nc2ccc(Cl)cc2)nc2nc3c(cc2c1=O)CCCC3	i	5%	-5%	-5%	-24%	11
OC(c1ccc(-c2ccccc2)cc1)c1ncc(-c2ccc(C(F)(F)F)cc2)[nH]1 (stereo not given)	?	·	-113%	?	?	·
Clc1ccccc1/C=C/c1nc(-c2ccccn2)no1	i	-13%	-24%	28%	5µM*	?
Cc1ccccc1NC(=O)c1c(NC(=O)C(F)(F)F)sc2c1CCCCC2	·	·	-38%	1.4µM*	·	·
CC1(C)CC(=O)C=C(c2ccc(Oc3ccccc3)cc2)C1=O	?	·	-32%	-11%	11%	·
C=CCn1c(=O)/c(=C/c2ccc(Cl)cc2)s/c1=C(/C#N)c1nnc2n1CCCCC2	18µM*	-9%	-17%	-9%	22µM*	-9
CCCCCCN1C[C@@H](n2cc(C3CC3)nn2)[C@H](O)C[C@@H]1c1ccc(C)cc1	20µM*	·	-119%	?	?	·
CS(=O)c1nc(-c2ccc(Br)cc2)cc(-c2ccccc2)c1C#N (stereo not given)	20µM*	?	-7%	-8%	13µM*	0
Cc1cc(C(=O)Nc2ccccc2-c2nc(CNC(=O)C3COc4ccccc4O3)c(C)o2)c(C)o1 (stereo not given)	i	·	·	·	·	·
O=C(CSc1ccccc1)N/N=C/c1ccccc1O	?	-4%	-10%	-17%	?	17
CNc1nccc(-c2cccnc2Oc2cc(C(=O)Nc3cccc(C(F)(F)F)c3)ccc2C)n1	·	·	·	·	24µM*	·
SMILES	ATXN viability	uPA surface inh	HepG2 viability	TGFb inhibitor	ATXN2 expr inh	Giardia kill
C/C(=N\Nc1nc2ccccc2s1)c1cccs1	i	-11%	-25%	?	-29%	-26
Cc1nc2ccc(NC(=O)c3cccc(S(=O)(=O)N(C)c4ccccc4)c3)cc2s1	?	-8%	3%	?	28µM*	13
COC(=O)c1cccc(NC(=O)CSc2nnc(COc3ccccc3)n2C)c1	i	-4%	4%	-1%	-3%	1
CCCOc1ccc(C(=O)CCN2CCCCC2)cc1	i	-9%	-67%	?	-10%	0
CCc1nc2ccc(C(=O)Nc3ccc(C(=O)N(C)C)cc3)cn2c1N(C)CCCc1ccccc1	28µM*	·	-20%	-6%	?	·
CCCN1CNc2c(c(=O)[nH]c(=S)n2CCc2cc(C)cc(C)c2)C1	·	·	·	·	·	28
CN(C)CC=CC(=O)Nc1cc2c(Nc3ccc(F)c(Cl)c3)ncnc2cc1O[C@H]1CCOC1	·	·	·	·	27µM*	·
COc1ccc(CNC(=O)CSc2nnc3c(n2)[nH]c2ccc(C)cc23)cc1	i	3%	3%	15%	8%	4
CCCN1CCC(=O)N(C(CSc2ccc(OC)cc2)CC(C)C)CC1 (stereo not given)	·	·	-22%	4%	·	16
COc1ccccc1Cc1c(C2CCCCC2)nc2ccc(C)cn12	·	·	-51%	16µM*	?	·
O=C(CNC(=O)c1ccccc1)N/N=C/c1ccc([N+](=O)[O-])o1	?	?	-94%	?	·	?
O=C(N/C(=C/c1cccc(Br)c1)c1nc(=S)[nH][nH]1)c1ccccc1	?	0%	-29%	?	8%	4
Cc1oc(-c2ccc(Cl)cc2)nc1CS(=O)CC(=O)NCCN1CCCCCC1 (stereo not given)	i	-18%	-51%	?	·	4
C[C@@H]1CCN(C(=O)[C@H](CCCN=C(N)N)NS(=O)(=O)c2cccc3c2NC[C@H](C)C3)[C@@H](C(=O)O)C1	i	·	·	·	8%	·
CC(C)[C@@H]1CC[C@@H](C)CC1=O	i	·	·	·	2%	·
COc1ccc(NC(=O)c2cc(S(=O)(=O)N3CCCC3)c[nH]2)cc1	i	2%	2.5µM*	?	8%	35
CCC1CSC(Nc2ccc(C(=O)/C=C/c3ccc(Br)cc3)cc2)=N1 (stereo not given)	?	-18%	-57%	16µM*	?	-8
O=c1c(Br)ccc(Br)cc1Br	7.5µM*	-11%	4µM*	1.6µM*	6µM*	1
COc1ccc(-c2c(C)n([O-])c(C)c(C)[n+]2=O)cc1OC	i	0%	-39%	2%	1%	1
Cc1cc(C)n(-c2nc(NCCCN(C)C)c3c4c(sc3n2)CCCC4)n1	·	-1%	-191%	?	22µM*	-3
O=C1CCCC(=O)N1c1ccc(O)cc1	i	1%	-8%	-7%	8%	15
Cc1ccc(-c2nc3ncccc3o2)cc1NC(=O)c1ccc([N+](=O)[O-])o1	?	-3%	-21%	-27%	-8%	-91*
N#CC1=C(N)OC2=C(CC/C2=C\c2ccccc2Cl)C1c1ccccc1Cl (stereo not given)	·	-30%	-28%	11µM*	·	10
